PubChem BioAssay (EPA / NIEHS)
Calls of active or inactive are those of the source. Rule for the calls: active = hit-call score of the fitted dose curve at least 0.9, where 1 is the maximum; inactive = score below 0.9.

Experiments:
Details in all cases: mRNA level, 48 h; actives raise or lower the signal
[1] = read-out: 3-Hydroxy-3-Methylglutaryl-CoA Synthase 2 (HMGCS2), HMGCS2 (gene 3158); assay: LTEA_HepaRG_HMGCS2: Life Technologies and Expression Analysis (LTEA) Assay for 3-Hydroxy-3-Methylglutaryl-CoA Synthase 2 (HMGCS2) using HepaRG (AID 2283504)
In short: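 HepaRG, plated 48 h then switched to serum-free induction media; cmpd 8-pt, max 100 uM, 1/2-log, 0.5% DMSO, n=2, 48 h. HMGCS2 mRNA by Fluidigm TaqMan qRT-PCR, ACTB/GAPDH/POLR2A norm; bidirectional fit vs DMSO.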

HGF (gene 3082) = assay: LTEA_HepaRG_HGF: Life Technologies and Expression Analysis (LTEA) Assay for Hepatocyte Growth Facto (HGF) using HepaRG (AID 2283505)
In short: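 Read-out is HGF transcript level by qRT-PCR, normalized to three housekeeping genes, fitted bidirectionally against 0.5% DMSO vehicle. Human HepaRG cells received test chemicals for 48 h at up to 100 uM.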

[2] = read-out: Insulin Like Growth Factor 1 (IGF1), IGF1 (gene 3479); assay: LTEA_HepaRG_IGF1: Life Technologies and Expression Analysis (LTEA) Assay for Insulin Like Growth Factor 1 (IGF1) using HepaRG (AID 2283506)
In short: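 Expression measured by TaqMan qRT-PCR on a Fluidigm array, with three housekeeping genes for normalisation, after 48 h treatment of HepaRG cells. Top concentration 100 uM with half-log steps, 0.5% DMSO vehicle, bidirectional fit.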

[3] = read-out: Intercellular Adhesion Molecule 1 (ICAM1), ICAM1 (gene 3383); assay: LTEA_HepaRG_ICAM1: Life Technologies and Expression Analysis (LTEA) Assay for Intercellular Adhesion Molecule 1 (ICAM1) using HepaRG (AID 2283507)
In short: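 Readout is qRT-PCR mRNA level, normalized to three housekeeping genes and fitted bidirectionally against 0.5% DMSO vehicle. Human HepaRG cultures received compound for 48 h, top concentration 100 uM with half-log dilutions.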

[4] = read-out: Insulin-like growth factor-binding protein 1 (IGFBP1), IGFBP1 (gene 3484); assay: LTEA_HepaRG_IGFBP1: Life Technologies and Expression Analysis (LTEA) Assay for Insulin-like growth factor-binding protein 1 (IGFBP1) using HepaRG (AID 2283508)
In short: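 Thawed HepaRG cells are plated for 48 h, switched to serum-free induction medium, then dosed in duplicate for another 48 h (100 uM top, half-log steps). Lysates in RLT go to qRT-PCR, and gain or loss of signal is fitted relative to vehicle.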

[5] = read-out: Interleukin 6 (IL6), IL6 (gene 3569); assay: LTEA_HepaRG_IL6: Life Technologies and Expression Analysis (LTEA) Assay for Interleukin 6 (IL6) using HepaRG (AID 2283509)
In short: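 Changes in IL6 mRNA, up or down relative to 0.5% DMSO controls, were derived from concentration-response curves in human HepaRG cells treated for 48 h at up to 100 uM, with ACTB, GAPDH and POLR2A as normalizers.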

[6] = read-out: Interleukin 6 Receptor (IL6R), IL6R (gene 3570); assay: LTEA_HepaRG_IL6R: Life Technologies and Expression Analysis (LTEA) Assay for Interleukin 6 Receptor (IL6R) using HepaRG (AID 2283510);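 for AC50: differentiated human HepaRG liver cells in serum-free induction medium; TaqMan qRT-PCR signal normalized to ACTB GAPDH and POLR2A housekeeping genes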
In short: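 IL6R transcript level by qRT-PCR after 48 h chemical exposure (8-point, half-log, max 100 uM, 0.5% DMSO vehicle) of HepaRG cells in serum-free induction medium. Normalized to three housekeeping genes; curves fitted in both directions relative to DMSO.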

[7] = read-out: Potassium channel subfamily K member 1 (KCNK1), KCNK1 (gene 3775); assay: LTEA_HepaRG_KCNK1: Life Technologies and Expression Analysis (LTEA) Assay for Potassium channel subfamily K member 1 (KCNK1) using HepaRG (AID 2283511)
In short: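 Human HepaRG cultures receive test chemicals for 48 h in 0.5% DMSO, top concentration 100 uM with half-log dilutions. Induction or suppression of KCNK1 mRNA relative to DMSO is derived by bidirectional fitting of qRT-PCR data.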

[8] = read-out: Keratin 19 (KRT19), KRT19 (gene 3880); assay: LTEA_HepaRG_KRT19: Life Technologies and Expression Analysis (LTEA) Assay for Keratin 19 (KRT19) using HepaRG (AID 2283512)
In short: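 KRT19 transcript levels, measured by Fluidigm qRT-PCR against three housekeeping genes, are fitted for gain or loss of signal relative to DMSO. Human HepaRG cells receive test chemicals (top 100 uM, half-log steps, 0.5% DMSO) for 48 hours.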

[9] = read-out: JUN Transcription Factor, JUN (gene 3725); assay: LTEA_HepaRG_JUN: Life Technologies and Expression Analysis (LTEA) Assay for JUN Transcription Factor using HepaRG (AID 2283513)
In short: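 mRNA measured by TaqMan qRT-PCR after 48 h chemical exposure of HepaRG cultures; normalization to three housekeeping genes. Duplicate eight-point half-log curves from 100 uM in 0.5% DMSO; gain or loss fitted against DMSO baseline.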

Measured: AC50

C=CCOC(Cn1ccnc1)c1ccc(Cl)cc1Cl (stereo not drawn)
inactive: HGF (gene 3082)
active: [1] 32.4 µM | [2] 18.3 µM | [3] 13.2 µM | [4] 30 µM | [5] 73.7 µM | [6] 12.7 µM | [7] 50 µM | [8] 12.3 µM | [9] 75.5 µM

CCOC(=O)NCCOc1ccc(Oc2ccccc2)cc1
inactive: HGF (gene 3082) | [3] | [7] | [9]
active: [1] 77.1 µM | [2] 89.5 µM | [4] 73.1 µM | [5] 77.9 µM | [6] 20.7 µM | [8] 89.8 µM

c1ccc(Nc2ccccc2)cc1
inactive: [1] | HGF (gene 3082) | [2] | [3] | [4] | [5] | [6] | [7] | [8] | [9]

CCCCCOC(=O)COc1cc(N2C(=O)C3=C(CCCC3)C2=O)c(F)cc1Cl
inactive: [1] | HGF (gene 3082) | [2] | [3] | [4] | [5] | [6] | [7] | [8] | [9]

CCCCC(CC)CN1C(=O)C2C3C=CC(C3)C2C1=O (stereo not drawn)
inactive: HGF (gene 3082) | [3] | [6] | [7] | [8] | [9]
active: [1] 86.3 µM | [2] 50 µM | [4] 82.9 µM | [5] 74.9 µM

COC(=O)CSc1cc(N=c2sc(=O)n3n2CCCC3)c(F)cc1Cl
inactive: [1] | HGF (gene 3082) | [2] | [3] | [4] | [5] | [6] | [7] | [8] | [9]

O=C(O)c1ccccc1
inactive: [1] | HGF (gene 3082) | [2] | [3] | [4] | [5] | [6] | [7] | [8] | [9]

COC(=O)c1ccccc1C(=O)O
inactive: [1] | HGF (gene 3082) | [2] | [3] | [5] | [6] | [7] | [8] | [9]

CCCOC(=O)NCCCN(C)C
inactive: [1] | [2] | [3] | [4] | [5] | [6] | [7] | [8] | [9]

CCCCOC(=O)C(C)Oc1ccc(Oc2ccc(C(F)(F)F)cn2)cc1 (stereo not drawn)
inactive: [1] | HGF (gene 3082) | [2] | [3] | [4] | [5] | [6] | [7] | [8] | [9]

C#CCOC(=O)[C@@H](C)Oc1ccc(Oc2ncc(Cl)cc2F)cc1
active: [1] 11.7 µM
inactive: HGF (gene 3082) | [2] | [3] | [4] | [5] | [6] | [7] | [8] | [9]

CN(C)C(=O)Nc1ccc(Cl)c(Cl)c1
inactive: [1] | HGF (gene 3082) | [2] | [3] | [5] | [6] | [7] | [9]
active: [4] 34.6 µM | [8] 50 µM

CCNc1nc(N)nc(Cl)n1
inactive: [1] | HGF (gene 3082) | [2] | [3] | [4] | [5] | [6] | [7] | [8] | [9]

CCCCOCCOCCOCc1cc2c(cc1CCC)OCO2
active: [2] 21.3 µM
inactive: [1] | HGF (gene 3082) | [3] | [4] | [5] | [6] | [7] | [8] | [9]
